Screening data as filed in PubChem BioAssay.
aSyn UTR act – Activators via SNCA 5'UTR binding, MLPCN; alpha-synuclein 5'UTR reporter, activators screen; activity score, % (tested at 7.5 µM), hits read low; actives 7.1% (n = 300,000); AID 1814, 2009; in the data active = activity score below about -60%
The depositor's hits bear a star. The list is a sample of the results.

For Cc1cc(C)nc(N/N=C/c2ccccc2)n1 the results were aSyn UTR act -73*.
Screening CCNc1nc(-c2ccc(Cl)cc2)cs1 returned aSyn UTR act -169*.
`CCc1nnc(NC(=O)CSc2ccc(-c3nc4ccccc4[nH]3)cn2)s1` gave aSyn UTR act -187*.
Screening CSc1nc(N)nc(SCC(=O)OC(C)C)c1C#N returned aSyn UTR act -82*.
Cc1oc(-c2ccc(-c3ccccc3)cc2)nc1CN1CCN(CC(=O)N(C)C)CC1 was read as aSyn UTR act -143*.
`COc1ccc(-c2c(C)c3ccc(OCC(C)=O)cc3oc2=O)cc1` gave aSyn UTR act -142*.
For COc1ccc(C=Nc2cccnc2N)cc1 the results were aSyn UTR act -67*.
COc1ccc(-c2csc(N3CCOCC3)n2)cc1OC was read as aSyn UTR act -80*.
`CCn1c(C(=O)OC)cc2c1ccn2-c1ccc(F)cc1` gave aSyn UTR act -157*.
`CC(C)(C)c1ccc(/C=C(\c2nc3ccccc3[nH]2)S(=O)(=O)c2ccccc2)cc1` gave aSyn UTR act -78*.
For CC(=O)c1cccc(NC(=O)c2ccc(-c3ccccc3[N+](=O)[O-])o2)c1 the results were aSyn UTR act -238*.
Cc1c(C(=O)NCc2ccco2)sc2nc(-c3ccccc3)cn12 was read as aSyn UTR act -83*.
Screening COc1cccc(-c2nc(-c3ccc(C(=O)O)cc3)no2)c1 returned aSyn UTR act -96*.
For COc1ccc(-n2ncc3c(NCc4cccnc4)ncnc32)cc1 the results were aSyn UTR act -149*.
Screening Cc1occc1-c1nnc(SCC(=O)Nc2ccccn2)o1 returned aSyn UTR act -115*.
Screening S=C(c1ccc(-c2ccccc2)cc1)N1CCOCC1 returned aSyn UTR act 64.
Screening O=C(c1ccco1)N1CCN(c2ncnc3c2oc2ccccc23)CC1 returned aSyn UTR act -113*.
For COc1ccc(/C=C2\CCC/C(=C\C=N\N(C)C)C2=O)cc1 the results were aSyn UTR act -427*.
COC(=O)Nc1nc2ccc(C(=O)c3ccc(F)cc3)cc2[nH]1 was read as aSyn UTR act 99.
Cc1cccc(C(=O)N=c2sccn2C)c1[N+](=O)[O-] was read as aSyn UTR act -133*.
Screening Nc1ccc2nc(NC(=O)C3CCCCC3)sc2c1 returned aSyn UTR act -124*.
`CCOC(=O)c1sc(-c2ccc(OC)cc2)cc1NC(C)=O` gave aSyn UTR act -73*.
For O=[N+]([O-])c1cccc(-c2ccc(SCc3ccccn3)nn2)c1 the results were aSyn UTR act -97*.
For CCN(C)c1ccc(/C=N\n2nnnc2N)cc1 the results were aSyn UTR act -115*.
For Cc1ccc(NC(=O)CN(C)S(=O)(=O)c2cccs2)cc1C the results were aSyn UTR act -86*.
For COc1ccc(C(=O)NC(=S)NNC(=O)c2ccc3ccccc3n2)cc1 the results were aSyn UTR act 73.
For CCOc1ccc2c(c1)sc(=NC(=O)C1CC1)n2C the results were aSyn UTR act -215*.
COc1ccc(-c2nsc3c(N4CCCC4)ncnc23)cc1 was read as aSyn UTR act 70.
For COc1ccc2c(c1)OC/C(=C/c1cccs1)C2=O the results were aSyn UTR act -151*.
`CC(C)N1CC(O)=C(c2nc3ccccc3[nH]2)C1=N` gave aSyn UTR act -74*.
`COC(=O)c1cc(/C=C/c2ccccc2)[nH]n1` gave aSyn UTR act -117*.
O=C(Nc1ccc2c(c1)CCC2)c1cnc(Cl)c(Cl)c1 was read as aSyn UTR act -190*.
Screening C/C(=N/Nc1ccnc2cc(Cl)ccc12)c1ccc(N)cc1 returned aSyn UTR act -177*.
For CCCCCCCCC/C(=N\O)c1ccccn1 the results were aSyn UTR act -75*.
O=[N+]([O-])c1ccc(Cl)c(S(=O)(=O)Nc2cccc(-c3ccc(N4CCOCC4)nn3)c2)c1 was read as aSyn UTR act -108*.
`Cn1nc(C(=O)NC2CCCCC2)c2c1-c1ccccc1SC2` gave aSyn UTR act -98*.
Screening COc1ccc(Br)cc1CNC(=O)C1CCN(C(=O)N(C)C)CC1 returned aSyn UTR act 78.
For Cc1ccc(C(=O)Nc2ccc3cn[nH]c3c2)cc1S(=O)(=O)N1CCCCC1 the results were aSyn UTR act -111*.
Screening COc1ccc(NC(=O)c2ccc3ccccc3c2)cc1 returned aSyn UTR act -92*.
CCSc1nnc(Nc2ccccc2)s1 was read as aSyn UTR act -99*.
`C/C(=N/NC(=O)c1ccoc1C)c1cccc(NC(=O)C(F)(F)F)c1` gave aSyn UTR act -128*.
`CCCC(=O)N(C)c1nnc(-c2ccc(OC)cc2)s1` gave aSyn UTR act -129*.
`OCCNC(=S)Nc1ccc2c(c1)OCCO2` gave aSyn UTR act -91*.
